PNC assembly inh: High Content Assay for Compounds that inhibit the Assembly of the Perinucleolar Compartment. PC3M PTB-GFP, PNC prevalence imaging, 16 h; active compounds read low. activity change (PNC), negative = inhibition, % at 10 µM. actives 3.1% (n = 140,000);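 active = readout at or below -70, meaning at least 70% loss of cells showing the perinucleolar compartment, a nuclear body marking cancer cells; inconclusive = readout between -30 and a set limit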
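Read-out is percentage of cells bearing a perinucleolar compartment, from automated 20x imaging of fixed, Hoechst-stained PC3M PTB-GFP cells. Cells were seeded 4 h, then exposed 16 h to compound (23 nl of library stock) in duplicate plates.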
HPGD block: qHTS Assay for Inhibitors of HPGD (15-Hydroxyprostaglandin Dehydrogenase) | actives 4.3% (n = 150,000) | purified HPGD, NADH fluorescence kinetic, PGE2 substrate | AID 894, 2007 | Potency, µM, most hits filed as inhibitors | 15-hydroxyprostaglandin dehydrogenase [NAD(+)] (Homo sapiens), P15428
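NADH formation kinetics: reaction with 30 uM PGE2 and 1 mM NAD+ (final), 20 nM enzyme, Tris-HCl pH 8 with Tween 20, after 15 min compound preincubation at room temperature. Fluorescence change, last versus first of five reads.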
LMNA splice mod: qHTS Assay for Modulators of Lamin A Splicing; HeLa LMNA splicing GFP/RFP minigene ratio, 48 h; Potency, µM (highest dose often 46.1 µM), hits mostly inhibitors; actives 0.01% (n = 200,000); AID 1487, 2009; active = well fitted inhibition curve with a large enough effect in the signal ratio, with a control signal flat, not every such curve was filed as active; inconclusive = small, poorly fitted or top-dose-only effect, or effect the other way, or a change in a side signal; the % refers to the signal ratio
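S3 HeLa stable clones carrying a lamin A-EGFP splicing minigene plus DsRed2 were seeded at 600 cells/well in Opti-MEM with 2% FBS, pin-dosed and incubated 48 h at 37°C. Acumen cytometry (488 nm) gave the GFP/RFP total-intensity ratio.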
Luc counter: Counterscreen for Luciferase (Kinase-Glo TM) Inhibition | Kinase-Glo luciferase, ATP luminescence, 8 min | Luciferin 4-monooxygenase (Photuris pensylvanica), Q27757 | actives 0.28% (n = 200,000) | Potency, µM (titrated, usually from 38.3 µM), hits mostly inhibitors; active = well fitted inhibition curve with a large enough effect; inconclusive = small, poorly fitted or top-dose-only effect; note: nearly all actives have a fitted effect of over 60% in size
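Luminescence was the read-out, taken after 8-minute incubation at ambient temperature. Luciferase turned over luciferin with 10 uM ATP in imidazole pH 7.2 buffer containing KCl, MgCl2, Tween 20 and BSA.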
ALDH1A1 block: qHTS Assay for Inhibitors of Aldehyde Dehydrogenase 1 (ALDH1A1). Purified ALDH1A1, NADH fluorescence, propionaldehyde substrate. Potency, µM (series often up to 75.3 µM), actives largely listed as inhibitors. actives 7.3% (n = 220,000). AID 1030, 2008
Target sequence (P00352 whole entry, looked up): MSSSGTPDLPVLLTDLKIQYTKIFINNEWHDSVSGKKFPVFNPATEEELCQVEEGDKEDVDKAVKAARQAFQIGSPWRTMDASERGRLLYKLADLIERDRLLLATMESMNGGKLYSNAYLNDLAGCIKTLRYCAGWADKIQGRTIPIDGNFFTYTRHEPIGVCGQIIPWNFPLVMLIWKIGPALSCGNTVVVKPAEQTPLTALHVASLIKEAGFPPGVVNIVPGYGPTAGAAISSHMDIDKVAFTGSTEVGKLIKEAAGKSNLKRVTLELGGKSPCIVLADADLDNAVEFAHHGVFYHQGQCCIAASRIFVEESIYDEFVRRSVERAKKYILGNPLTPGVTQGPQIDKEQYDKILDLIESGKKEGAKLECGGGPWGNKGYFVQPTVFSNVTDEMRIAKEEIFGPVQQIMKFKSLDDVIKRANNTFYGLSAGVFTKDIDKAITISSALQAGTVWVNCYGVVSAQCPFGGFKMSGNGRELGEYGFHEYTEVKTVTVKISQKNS
Hits are given with their value; – = inactive; ? = inconclusive; · = no result shown; [ ] = remark or other dose. The list is not random: actives were taken first. Their share in the collection is about 10%. Unless noted, calls come from the whole dose curve; as a rule, active = well fitted inhibition curve with a large enough effect (not every such curve was filed as active); inconclusive = small, poorly fitted or top-dose-only effect, or another doubt; inactive = no such curve, though single readings can be large or run the other way.

SMILES	PNC assembly inh	HPGD block	LMNA splice mod	Luc counter	ALDH1A1 block
CC(C)C(=O)Cc1ccc2ccccc2n1	·	–	·	–[7.66 µM]	–[13.5 µM]
NS(=O)(=O)c1ccc(CCNC(=O)CCC2COc3ccccc3O2)cc1 (stereo not drawn)	–	–	–	–	–
CC(C)N(Cc1nc(-c2ccccc2)no1)C(=O)c1ccc(Br)o1	–	–	–	–	10µM
Cc1ccc(OS(=O)(=O)c2ccccc2)c(/C=N/N=C2\NC(=O)C(C)S2)c1 (stereo not drawn)	-81.9	–	?	–	–
Cc1ccccc1NC(=O)CSc1nnnn1C	–	–	–	–	–
CCOc1ccc(/C=N/N(C)c2ccccc2)cc1OC	–	–	–	–	7.9µM
COC(=O)c1c(-c2cccc(OC)c2)csc1N	–	–	?	–	25µM
CC(C)(C)C1CCc2c(sc(NC(=O)CSc3ncn[nH]3)c2C#N)C1 (stereo not drawn)	–	14.1µM	?	–	8.91µM
O=C(/C=C/c1ccc(Br)o1)NC(c1ccccc1)c1ccccc1	?	–	?	–	22.4µM
COc1ccccc1CNC(=O)C(C)NS(=O)(=O)c1ccc(Br)cc1 (stereo not drawn)	–	–	–	–	28.2µM
Cc1ccc(-c2nc3scc(CCNS(=O)(=O)c4ccc(Oc5ccccc5)cc4)n3n2)cc1	·	·	–	·	·
O=C(O)CSc1cc(NS(=O)(=O)c2cccc([N+](=O)[O-])c2)c2ccccc2c1O	·	·	·	·	3.5µM
O=C(NCCc1ccc(Cl)cc1)C1CCN(C(=O)c2sccc2-n2cccc2)CC1	–	–	–	–	0.501µM
Cc1occc1-c1nnc(SCC(=O)c2ccc(F)cc2)o1	?	?	–	–	31.6µM
Cc1cnc(CNc2ccnc(-c3ccccc3C(F)(F)F)n2)cn1	·	·	–	·	?
CC1(O)C(=O)C=C2C=C(CCCCOCc3ccccc3)OC=C2C1=O (stereo not drawn)	·	·	·	·	–[13.5 µM]
CCOC(=O)c1c(-c2ccccc2)csc1NC(=O)CCN1CCOCC1	–	–	?	–	28.2µM
O=C(O)c1ccccc1Nc1ccc([N+](=O)[O-])cc1	-86.9	–	?	–	–
CCOC(=O)c1[nH]cc(-c2ccccc2)c1N1CCOCC1	–	3.98µM	–	–	2.82µM
Cc1nnc(NC(=O)CSCc2cc(=O)c3cc(Cl)ccc3[nH]2)s1	·	·	–	·	·
COc1cc(C(C)=O)ccc1OCC(O)CN1CCN(S(=O)(=O)c2ccccc2)CC1 (stereo not drawn)	–	–	–	–	28µM
CCN(CC)S(=O)(=O)c1ccc2c(c1)nc(CN(C)C(=O)Nc1ccc(F)cc1)n2C	·	·	–	·	·
Cc1ccc(NC(=S)NNC(=O)c2ccc(N3CCOCC3)c([N+](=O)[O-])c2)cc1C	–	–	–	–	4µM
CCOC(=O)NCCOC(=O)Nc1ccc(Cl)cc1	·	·	–	–	–
CC(C)(C)OC(=O)N1CCC(c2c(C(=O)N3CCC(c4ccccc4)C3)cnn2-c2cccc(Cl)c2)CC1 (stereo not drawn)	·	·	–	·	·
SMILES	PNC assembly inh	HPGD block	LMNA splice mod	Luc counter	ALDH1A1 block
COc1cccc(-n2ccnc2SCC(=O)Nc2nc3ccc(C)cc3s2)c1	·	·	–	·	·
CCOc1ccc(CCNC(=O)c2cnc3c(-c4ccc(F)cc4)c(C)nn3c2C)cc1OCC	·	·	–	·	·
CCN1CCN(c2ncnc3c2oc2nc(C(C)C)c4c(c23)CCC4)CC1	?	–	–	–	–
O=C(NNC(=O)c1cccnc1SCc1cccc([N+](=O)[O-])c1)c1ccc(F)cc1	-87	–	?	–	–
Oc1ccc(/C=N/Nc2ccccc2)cc1	·	·	–	–	20µM
COc1ccc(C(=O)N2CCN(c3ccc([N+](=O)[O-])c(NCCc4ccc(OC)c(OC)c4)c3)CC2)cc1	?	–	?	–	?
COc1cc(NC(=O)c2ccc3c(=O)n(Cc4ccco4)c(=S)[nH]c3c2)cc(OC)c1OC	–	–	?	–	1.3µM
CC(=O)NCCNc1ncnc2ccc(-c3ccc4c(c3)OCO4)cc12	·	·	–	·	?
CC12CC[C@@](C(=O)O)(C(=O)C1=O)C2(C)C	·	–	·	–	–
O=C(Nc1ccc(Cl)cc1)N1CCN(c2ccc3nnc(-c4ccc(F)cc4)n3n2)CC1	–	?	?	–	28.2µM
Cc1nn(C)cc1CNC(=O)Nc1ccc(Cl)c(Cl)c1	–	15.8µM	–	–	–
C/[N+]([O-])=C\c1coc2ccccc2c1=O	–	–	–	–	–
COc1ccc2[nH]cc(CCNc3ncncc3-c3ccoc3)c2c1	·	·	?	·	–
O=C(NC(=S)Nc1ccc2c(c1)OCCO2)c1ccccc1	–	–	–	–	22.4µM
COc1ccccc1N1CCN(CC(=O)Nc2ccc3c(c2)OCCO3)CC1	·	·	·	–	22µM
O=C(CSc1nccn1-c1cccc(Cl)c1)NO	·	·	·	–	–
COCCn1c(C)cc(C(=O)COc2ccc(C)nc2[N+](=O)[O-])c1C	·	·	·	–	10µM
O=C(NCCN1CCOCC1)c1csc2c1CCCCC2	–	–	–	–	–
O=S(=O)(Nc1cccc(-c2ccc(N3CCCC3)nn2)c1)c1ccccc1C(F)(F)F	·	·	–	·	·
COC(=O)c1c(NC(=O)c2cccc([N+](=O)[O-])c2)sc(C(N)=O)c1C	·	·	?	–	7.9µM
CC1Cc2ccccc2N1C(=S)NC(=O)c1ccco1 (stereo not drawn)	·	·	–	–	22µM
Cc1ccc(NCc2nnc(SCC(=O)Nc3cccc(O)c3)n2CC2CCCO2)c(C)c1 (stereo not drawn)	?	–	–	–	4µM
S=C(c1c[nH]c2ccccc12)N1CCOCC1	·	·	?	–	20µM
COc1ccc(CCNC(=O)CCC2COc3ccccc3O2)cc1OC (stereo not drawn)	–	–	–	–	13µM
CCCCC(=O)Oc1ccccc1C(=O)O	·	–	·	–	–
